Source: PubChem BioAssay AID1259313 (Sanford-Burnham Center for Chemical Genomics, 2017)
Hit rate of the full screen: of about 340,000 compounds, about 8,500 (2.5%) were called active.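 Rule for the calls: active = melting temperature shift of at least 10% of the positive control shift, at one fixed dose; inactive = the rest.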 What follows is part of a selection rich in actives, with near analogues and random picks from the rest.

The compounds below were run on Glutamate receptor ionotropic, NMDA 3A (GRIN3A) ligand-binding domain (assay: NR3A LBD thermal stabilization by compounds – biophysical, differential scanning fluorimetry, uHTS, primary screen (AID 1259313)). Settings: at 25 µM, active compounds read high, 0% = protein alone, 100% = glycine-bound protein.

Tm shift relative to glycine control, inactive:
COCc1[nH][nH]c(=O)c1C=Nc1ccc(F)cc1F -2.69%
CCCCCCCCCCOC(=O)Cn1c(COc2ccc(C)cc2)[n+](C)c2ccccc21 -408%
CCC12CN3CC(CC)(CN(C1)C31C(=O)N(C)c3ccc(C)cc31)C2=O (stereo unspecified) 0%
CN1CCN(C(=O)c2ccc(-c3ccc(Br)cc3)o2)CC1 1.11%
O=C(Nc1cccc(Br)c1)c1ccc2snnc2c1 -4.74%
Cc1ccc(Oc2cnn(-c3ccccc3)c(=O)c2Br)cc1 -1.23%
CCCc1ccc(OCCNC(=O)c2ccccc2Br)cc1 -0.74%
CCC(=O)Nc1nc(C)c(C(=O)Nc2cccc(Cl)c2)s1 0.19%
CCN(CC)c1ccc(NC(=O)c2ccc(Cl)nc2)cc1 -1.3%
c1ccc(-c2ccc3c(c2)NC(C2Nc4cc(-c5ccccc5)ccc4O2)O3)cc1 (stereo unspecified) 0.36%
CCOc1ccccc1-c1cc(C(=O)N/N=C(\C)c2cccnc2)c2ccccc2n1 -0.86%
NS(=O)(=O)c1ccc(NS(=O)(=O)/C=C/c2ccccc2)cc1 -15.1%
CC(NC(=O)C(=O)N/N=C/c1ccc(Cl)cc1)c1ccccc1 (stereo unspecified) -8.19%
O=C(CN1C(=O)CC(c2ccccc2)S(=O)(=O)c2ccccc21)NC1CCCC1 (stereo unspecified) -2.04%
C[n+]1ccc(/C=C/c2c[nH]c3ccccc23)cc1 -3.88%
COc1ccc(/C=C/C(=O)OCC(=O)N2CCN(S(=O)(=O)c3ccc(C)cc3C)CC2)cc1OC 2.82%
CCSc1nsc(NC(=O)Nc2cccc(C(C)=O)c2)n1 0.77%
CC1=C(C)C(=O)OC(C(C)C2CCC3C4CC=C5CC(OC6OC(COC7OC(CO)C(O)C(O)C7O)C(O)C(O)C6O)CC(O)C5(C)C4CCC23C)C1 (stereo unspecified) -4.54%
CCNc1nc(NC(C)C)nc(N2CC(=O)N(CC(=O)OCC)C2=N)n1 -4.17%
O=C(COc1ccc([N+](=O)[O-])cc1Cl)Nn1cnnc1 1.68%
Cc1ccc(-c2nnc(C)c(N3CC(C)OC(C)C3)n2)cc1 (stereo unspecified) -2.74%
CC(C)(C)C1CCC(=NNC(=O)c2cc(-c3ccccc3)n[nH]2)CC1 (stereo unspecified) -5.15%
COc1ccc(-c2nn(-c3ccccc3)cc2C(=O)Nc2nccs2)cc1OC -1.92%
COc1ccccc1N(CC(=O)Nc1c(C)n(C)n(-c2ccccc2)c1=O)S(=O)(=O)c1ccccc1 -1.61%
CCCOc1ccc(Cl)cc1Nc1nc(NCCO)nc(N2CCCC2)n1 1.78%
Cc1cc(=O)oc2cc(OCCC[n+]3ccccc3)ccc12 -1.47%
O=C(NCCN1C(=O)C2C3C=CC(C3)C2C1=O)Nc1ccccn1 (stereo unspecified) -0.55%
CCOc1ccc(C(=O)Nc2c3c(nn2-c2ccccc2)CS(=O)(=O)C3)cc1 -0.47%
CCN(CC)c1ccc(C(=O)NNC(=O)CCc2nc3ccccc3c(=O)[nH]2)cc1 -0.56%
O=C(NCCS(=O)(=O)N1CCN(c2ccccc2)CC1)c1ccco1 2.13%
COc1cc(/C=N/NC(=O)Nc2ccccc2)ccc1OCCOc1ccccc1C -1.19%
Cc1nc2cc(C(F)(F)F)ccc2n1CCNc1nc(-c2cc(Cl)c(N)c(Cl)c2)cs1 -2.53%
Clc1cc(-c2ccc(/C=N/n3cnnc3)o2)ccc1Br -26.7%
CCc1nc(SCC(=O)NNC(=O)c2ccc(C)cc2)c2ccccc2n1 -0.6%
C/C(=N/NC(=O)C1COc2ccccc2O1)c1ccco1 (stereo unspecified) 0.45%
O=C(Nc1ccc(C2CC2(Cl)Cl)cc1)c1cccc([N+](=O)[O-])c1 (stereo unspecified) -0.36%
CSc1ncccc1C(=O)Nc1ccc2c(c1)OCO2 -2.2%
O=C(CN1C(=O)CCS(=O)(=O)c2ccccc21)NCc1ccc(F)cc1 -2.05%
O=C(CCN1C(=O)C2C3C=CC(C3)C2C1=O)Oc1ccc2ccccc2c1 (stereo unspecified) -2.31%
COc1cc(OC)cc(C(=O)N[C@H](C(=O)Nc2nc3ccccc3[nH]2)C(C)C)c1 -1.04%
Cn1nc(C(F)(F)F)c(C(=O)Nc2cccc(C(F)(F)F)c2)c1SCc1ccc(Cl)cc1 6.13%
O=C(Nc1ccc2c(c1)OCO2)c1sc2cc(Cl)ccc2c1Cl 2.38%
Cc1ccc(OC(=O)CCC(=O)Nc2ccc(Br)cc2)cc1 0.17%
O=C(NCCSc1ccccc1)c1ccco1 0.71%
Cc1cc(NS(=O)(=O)c2ccc(NC(=O)C(C)Oc3cccc(C)c3C)cc2)nc(C)n1 (stereo unspecified) 3.5%
COC(=O)C1(C)NC(c2ccc(C)cc2)C2C(=O)N(c3ccc(F)cc3)C(=O)C21 (stereo unspecified) 2.13%
NC1=C([N+](=O)[O-])C(c2ccccc2)C2=C(CCCC2=O)O1 (stereo unspecified) -0.34%
O=C(COC(=O)c1ccco1)Nc1ccc(Cl)cn1 -4.19%
Cc1ccc(NS(=O)(=O)c2ccc(N/N=C/c3ccccc3OCC(=O)O)c([N+](=O)[O-])c2)c(C)c1 3.61%
Cc1cccn2cc(-c3cccc(S(=O)(=O)N4CCCCC4)c3)nc12 5.23%
Cc1ccc(CNC(=O)c2cccc3c2C(=O)c2ccc(N4CCC(C)CC4)cc2S3(=O)=O)cc1 0.32%
CCN(CC)c1ccc(NC(=O)c2ccc(=O)[nH]c2)cc1S(=O)(=O)Nc1ccc(OC)cc1 -4.98%
COc1ccc(OC)c(S(=O)(=O)N2CCCC(C(=O)NCCc3ccccc3)C2)c1 (stereo unspecified) 0.67%
Cc1cc(/C=N/n2cnnc2)c(C)n1-c1ccc2ncccc2c1 -0.4%
CCN(C(=O)COC(=O)c1ccc(COc2ccc3c(C)cc(=O)oc3c2)cc1)C1CCS(=O)(=O)C1 (stereo unspecified) 2.72%
COC(=O)c1c(NC(=O)CN(c2ccc(C)c(C)c2)S(C)(=O)=O)sc2c1CCCC2 -7.55%
c1c2c(cc3sc(N4CCCCC4)nc13)OCCO2 8.4%
COc1ccc(CNC(=O)CN2CCC(n3nnc4cc(F)ccc43)CC2)cc1 0.17%
Cc1noc(C)c1S(=O)(=O)N(CC(=O)Nc1ccc2c(c1)OCCO2)c1ccc(C(C)C)cc1 1.36%
CCOC(=O)N1CCN(C(=O)COc2ccc3oc4c(c3c2)CCCC4)CC1 1.71%
O=C(Nc1cccc(C(=O)NC2CC2)c1)c1ccc(F)c(S(=O)(=O)N2CCOCC2)c1 4.42%
CC(C)Oc1ccc(CC(=O)NNC(=S)Nc2ccc(Br)cc2)cc1 -3.79%
COc1cc(OC)cc(C(=O)Nc2ncc3c(n2)CC(C)(C)CC3=O)c1 -0.38%
O=S(=O)(Cc1cc(Cl)nc(-c2cccnc2)n1)c1ccccc1 1.48%
C[C@@H](NC(=O)OC(C)(C)C)c1nnc(S(=O)(=O)Cc2ccccc2)o1 0%
O=C(Nc1ccncc1)c1cc2ccccc2o1 -15%
Cc1c(NC(=O)c2c([N+](=O)[O-])cnn2C)c(=O)n(-c2ccccc2)n1C -0.61%
O=C(Nc1ccc(CSc2ccccc2)cc1)c1ccc(CN2CCOCC2)cc1 -2.35%
CNC1(c2nnnn2-c2c(C)cccc2C)CCOC(C)(C)C1 (stereo unspecified) 0.08%
NC(=O)C[C@@H]1NC(=O)CNC(=O)c2cc([N+](=O)[O-])cc(I)c2NCCC(C(N)=O)NC1=O (stereo partly specified) -1.1%
O=C(COC(=O)c1c(Cl)cccc1Cl)Nc1cccc(S(=O)(=O)NC2=NCCCCC2)c1 1.06%
COc1ccc(C2c3[nH]c4ccccc4c3C[C@H]3C(=O)N(CC(C)C)CC(=O)N23)c(OC)c1 (stereo partly specified) -1.75%
CCCn1c(=O)c2c(C(F)(F)F)cc(-c3cccs3)nc2n(CCC)c1=O 0.77%
Cc1cc(NC(=O)c2cc3ccccc3o2)no1 2.81%

Tm shift relative to glycine control, active:
O=C(/C=C/c1ccco1)Nc1cccc(-c2nc3ccccc3[nH]2)c1 22.5%
Cc1cccc(C(=O)Nc2ccc(C(=O)/C=C/c3cccs3)cc2)c1 29.2%
NS(=O)(=O)c1ccc(NC(=O)COC(=O)c2c3c(nc4ccccc24)/C(=C\c2ccc4c(c2)OCO4)CCC3)cc1 38%
CCCc1nc(SCC(=O)Nc2ccc(S(=O)(=O)N(C)C)cc2)c2ccccc2n1 17.5%
CCOc1ccc2nc(NC(=O)c3cc([N+](=O)[O-])ccc3N3CCOCC3)sc2c1 17%
O=C(Nc1c(Br)cc2c(c1Br)Cc1ccccc1-2)C(F)(F)F 11.5%
CSc1cccc(NC(=S)N(C(C)C)C(C)c2ccccn2)c1 (stereo unspecified) 13.8%
O=C(NCCS(=O)(=O)N1CCN(c2ccccc2F)CC1)c1ccc(Br)o1 121%
NS(=O)(=O)c1ccc(NC(=O)/C=C/c2ccccc2Cl)cc1 22.5%
Cc1ccccc1NC(=O)c1ccc(COc2ccc3c(C)cc(=O)oc3c2)cc1 12%
O=C(Nc1ccccc1Cl)/C(Cl)=C(\Cl)S(=O)c1ccccc1 (stereo unspecified) 11.6%
CCOC(=O)C1Nc2ccc(C(F)(F)F)cc2C2C=CCC12 (stereo unspecified) 52.4%
CNS(=O)(=O)c1ccc(NC(=O)Nc2ccc3c(c2)OCO3)cc1 11.2%
CC(=O)Nc1ccc(-c2csc(NC(=O)Nc3ccccc3)n2)cc1 26.9%
CCCCOC(=O)Cn1c(=O)n(CC(=O)OCCCC)c2cc(C)ccc21 10.7%
O=C(Nc1nc2ccccc2s1)c1ccc2c(c1)OCO2 12.1%
O=C(Nc1ccc(O)cc1)c1ccc(NC(=O)c2ccco2)cc1 25%
